Compound activity: PubChem BioAssay, National Center for Advancing Translational Sciences (NCATS)
Compounds with a hit are over-represented: about 6.5% of the library has one in this group of screens.
HT1080NT lethal: kills 2HG-producing HT-1080-NT fibrosarcoma cells; Potency, µM (series often up to 46.1 µM), for inactives: at the top dose activity, negative = less viability, actives largely listed as cytotoxic; HT-1080-NT fibrosarcoma viability, CellTiter-Glo ATP luminescence, 48 h; 1.6% of 360,000 active;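 further: NT is the 2HG producing partner of a matched IDH1 knockdown line; potency means the concentration at half of the fitted maximal effect; 0% = DMSO-treated cells and -100% = media-only wells without cells; nearly all actives have a fitted effect of over 55% in size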
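HT-1080-NT; 750 cells/well; 5% FBS RPMI; 48 h compound, 37 degrees C; CellTiter-Glo luminescence; curve fitting and curve-class assignment.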
HepG2 tox: kills HepG2 cells in TGF-b inhibitor counter-screen | HepG2 CAGA-GFP viability, ATP luminescence, 18 h | Potency, µM (series often up to 46.1 µM), for inactives: top-dose activity change, negative = cytotoxicity, actives largely listed as cytotoxic | 0.76% of 410,000 active | AID 588856; further: potency means the concentration at half of the fitted maximal effect
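CellTiter-Glo luminescence gave cytotoxicity after 18 hours at 37 degrees C. The cells were HepG2 CAGA-GFP in 1% FBS DMEM, stimulated with 500 pg/mL TGF-beta after compound addition. %Activity was normalised to no-cell wells (complete cell-killing) and DMSO (no toxicity), and curves were fitted and classified.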
TGFb SMAD3 inh: inhibitors of TGF-b signaling. HepG2 CAGA-GFP TGF-b/SMAD3 reporter, GFP fluorescence, 18 h; TGF-beta stimulated, 500 pg/mL final. Potency, µM (titrated, usually from 46.1 µM), for the others: at the top dose activity, negative = inhibition, hits mostly inhibitors. AID 588855. 1.2% of 410,000 active; further: potency means the concentration at half of the fitted maximal effect; on the % scale 0 is the no-effect control and ±100 the full control effect; nearly all actives have a fitted effect of over 65% in size
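Per well, imaged GFP fluorescence of HEPG2 CAGA-GFP cells gives the signal; cells get compound, then TGF-beta (500 pg/mL final), 18 h at 37 degrees C; %Activity versus -TGF-beta and +DMSO controls.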
IL-1B inflam inh: inhibitors of inflammasome signaling (IL-1 beta secretion); THP-1 LPS/ATP IL-1B secretion, AlphaLISA, 16 h; active compounds read low; activity change, % at 57.5 µM; 4.7% of 360,000 active; AID 743279; in the data active means activity change below about -50%; inconclusive means mostly about -30% to -49%; further: on the % scale 0 is the no-effect control and ±100 the full control effect
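THP-1 cells pretreated 1 hr with compounds (up to 57.5 uM final), then stimulated with LPS (250 ng/mL final) plus ATP (1.25 mM final); secreted IL-1B measured by AlphaLISA after 16 hr, decreased signal indicating inhibition.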
HT1080 IDH1KD tx: HT-1080 IDH1 knockdown cell toxicity (counter line); Potency, µM (series often up to 46.1 µM), inactives show at the highest dose activity, negative = toxicity, hits mostly cytotoxic; 2% of 360,000 active; AID 686971; HT-1080 IDH1 knockdown viability, ATP luminescence, 48 h;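 further: potency means the concentration at half of the fitted maximal effect; 0% = DMSO wells and -100% = cell-free medium wells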
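Knockdown cells (IDH1KD HT-1080) received compounds 2 h after plating at 750 cells/well and were kept 48 h at 37 °C in 5% FBS RPMI. A CellTiter-Glo luminescence read gave % activity for curve fitting.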
Giardia killer: kills Giardia lamblia; Giardia lamblia trophozoite viability; activity change, % at 7.66 µM, hits read low; 0.15% of 340,000 active; AID 540267; in the data active means activity change below about -80%; inconclusive means between about -30% and that limit;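 further: parasites exposed to compound for two days anaerobically before the ATP read; on the % scale 0 is the no-effect control and ±100 the full control effect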
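Giardia lamblia trophozoites (100 cells/well) were incubated with compounds for 48 h at 37 deg C under anaerobic conditions. Viability was read as ATP content by one-step luminescence after 15-30 min at room temperature.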
The depositor's hits bear a star; ? = inconclusive; . = no result given. Unless noted, the call rests on the fitted dose curve; in most records, active means well fitted curve in the direction sought with a large enough effect; inconclusive means small, poorly fitted or top-dose-only effect, or another doubt; inactive means no such curve, though single readings can be large; an effect the other way counts as inactive or inconclusive.

SMILES | HT1080NT lethal | HepG2 tox | TGFb SMAD3 inh | IL-1B inflam inh | HT1080 IDH1KD tx | Giardia killer
O=C(O)C1C2CCC(O2)C1C(=O)Nc1ccc(Cl)cc1 (centres undefined) | -3.0% | 1.8% | 0.3% | 50.4 | -26.1% | 15.9
O=C1/C(=C\c2ccc(Cl)c(Cl)c2)N2CCC1CC2 | 0.7% | -3.7% | 5.8% | -79.3* | -7.1% | -10.5
CN(C)CCN=Cc1c(O)n(Cc2ccco2)c(=O)[nH]c1=O | 1.1% | -0.9% | 0.0% | -7.2 | 4.7% | -0.7
N#CC1=C(N)Oc2c(c(=O)oc3ccccc23)C1c1cccnc1 (centres undefined) | -12.4% | 3.4% | -4.8% | 6.3 | 6.3% | -13.2
COc1ccc2c3c1O[C@H]1C(=O)CC[C@H]4[C@@H](C2)N(C)CC[C@]314 | -5.2% | -0.8% | 3.2% | -88.7* | -2.7% | 65.9
COCCCn1c(-c2ccc(OC)cc2)cc(C(=O)NC2CCCCCCC2)c1C | ? | -19.2% | ? | -52.5* | ? | -14.2
COc1ccccc1Sc1ccccc1CC(C)N (centres undefined) | -18.2% | -12.6% | 10.1% | -55.9* | -15.6% | -1.3
N#CC1=C(N)Oc2c(c(=O)sc3ccccc23)C1c1ccncc1 (centres undefined) | ? | -29.5% | -7.1% | 27.1 | 20.6µM* | ?
CSc1ccc(C(=O)C2CCCN(Cc3cccnc3)C2)cc1 (centres undefined) | ? | 7.8% | 0.7% | -12.3 | -21.5% | 30.8
O=[N+]([O-])c1cc(C(F)(F)F)c(Cl)c([N+](=O)[O-])c1Nc1ncc(C(F)(F)F)cc1Cl | . | 2.51µM* | 1.78µM* | . | . | .
Cc1cc(C=C2C(=O)NC(=S)NC2=O)c(C)n1C1CCCC1 | -22.3% | -30.5% | -6.3% | -52.6* | ? | -1.7
Cc1ccccc1CN1CCN(c2ccc(Cl)cc2)CC1 | 2.7% | -18.2% | -12.2% | 0.0 | -4.7% | 13.3
O=C(Cc1ccccc1)Oc1cccc(-n2cnnn2)c1 | -4.5% | 1.8% | 9.9% | 12.0 | 3.4% | -16.7
O=C1NCN(c2ccccc2)C12CCN(C(c1cccc3ccccc13)c1nnnn1C1CCCCC1)CC2 (centres undefined) | ? | 0.8% | ? | 41.7 | 1.3% | .
CCCCCCCSc1cc(OC)c(CCN(C)C)cc1OC | -10.2% | -120.5% | ? | -99.5* | -22.7% | -9.9
COC(=O)C1=C(c2ccc(-c3ccccc3)c(F)c2)C[C@@H]2CC[C@H]1N2C(=O)N1CCC(O)CC1 | -10.0% | -22.9% | -68.5% | ? | -11.9% | 11.7
COc1ccc2[nH]cc(CCN)c2c1 | -7.4% | -28.3% | 8.7% | -0.2 | -0.6% | 7.3
CC1CCN(C(CC(=O)c2ccccc2)C(=O)c2ccccc2)CC1 (centres undefined) | -12.2% | 22.4µM* | ? | -66.8* | ? | -0.2
COc1ccc(C(=O)Oc2cccc3cccnc23)cc1S(=O)(=O)N1CCOCC1 | -11.1% | 12.6µM* | 12.6µM* | -2.1 | ? | -13.7
COc1ccc(S(=O)(=O)Nc2cc(C(=O)NC3CCCCCC3)ccc2N2CCOCC2)cc1 | ? | -16.1% | 5.0% | -18.0 | ? | 40.1
O=C(O)c1cc(Oc2ccc(C(F)(F)F)cc2Cl)ccc1[N+](=O)[O-] | 9.7% | 4.4% | 2.9% | 4.6 | -0.9% | 32.4
O=c1c2ccccc2sn1-c1ccc(Cl)cc1 | ? | -78.4% | ? | -105.5* | ? | .
CSc1ccc(C(=O)C2CCCN(Cc3cc4ccccc4[nH]3)C2)cc1 (centres undefined) | 23.1µM* | -0.2% | ? | -100.0* | ? | 19.2
C=C(C)[C@H]1CN[C@H](C(=O)O)[C@H]1CC(=O)O | ? | 3.3% | -1.7% | 19.2 | 10.9% | 13.4
O=C1NCN(c2ccccc2)C12CCN(C(c1cc3ccccc3o1)c1nnnn1C1CCCC1)CC2 (centres undefined) | ? | -0.2% | ? | -65.2* | ? | .
